This note sets out measurements from PMC7862700, “An all-to-all approach to the identification of sequence-specific readers for epigenetic DNA modifications on cytosine”.

Holding throughout (experiment): DAPPL (digital affinity profiling via proximity ligation, sequencing); 10 mM Tris-HCl pH 7.5, 50 mM NaCl, 1 mM DTT, 4% glycerol, room temperature, 30 min; GST-TFs on glutathione beads, 16-mer random dsDNA library, 0.1% formaldehyde crosslink after washing; high values mean tight binding
Holding throughout (conditions): protein: recombinant; tags: N-terminal GST; dsDNA, one strand shown

One experiment addresses T1, FLI1 (Homo sapiens, UniProt Q01543 1-452).
T1 sequence: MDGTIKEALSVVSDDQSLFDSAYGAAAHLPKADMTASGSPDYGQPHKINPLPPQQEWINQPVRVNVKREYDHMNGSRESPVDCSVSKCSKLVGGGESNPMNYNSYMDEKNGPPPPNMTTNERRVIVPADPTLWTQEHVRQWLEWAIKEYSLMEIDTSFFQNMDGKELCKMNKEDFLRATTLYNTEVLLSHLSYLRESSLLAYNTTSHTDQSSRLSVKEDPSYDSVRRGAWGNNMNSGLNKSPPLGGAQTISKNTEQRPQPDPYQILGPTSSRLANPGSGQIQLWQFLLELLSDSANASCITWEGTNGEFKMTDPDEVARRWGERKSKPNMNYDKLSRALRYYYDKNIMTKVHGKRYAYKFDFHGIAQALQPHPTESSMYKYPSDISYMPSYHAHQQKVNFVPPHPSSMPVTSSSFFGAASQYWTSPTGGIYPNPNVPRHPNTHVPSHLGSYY
The essentials: (§1)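 In yeast, human transcription factors were expressed with a GST fusion, then pulled down on glutathione beads and given DNA barcodes. Pooled with a tag-only sample, they were exposed to 200 nmole of a 16-mer random double-stranded DNA library (Tris/NaCl/DTT/glycerol buffer, room temperature, 30 min), washed, crosslinked with 0.1% formaldehyde, proximity-ligated using BsaI/T4 ligase for 1 h at 37 °C, PCR-amplified and read on an Illumina NextSeq500. Each hexamer's frequency of reads for a factor, divided by the matching frequency for the tag-only sample, gives the binding signal.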

For a further experiment, the target named is T2, ELK1 (Homo sapiens, UniProt P19419 1-428).
T2 sequence: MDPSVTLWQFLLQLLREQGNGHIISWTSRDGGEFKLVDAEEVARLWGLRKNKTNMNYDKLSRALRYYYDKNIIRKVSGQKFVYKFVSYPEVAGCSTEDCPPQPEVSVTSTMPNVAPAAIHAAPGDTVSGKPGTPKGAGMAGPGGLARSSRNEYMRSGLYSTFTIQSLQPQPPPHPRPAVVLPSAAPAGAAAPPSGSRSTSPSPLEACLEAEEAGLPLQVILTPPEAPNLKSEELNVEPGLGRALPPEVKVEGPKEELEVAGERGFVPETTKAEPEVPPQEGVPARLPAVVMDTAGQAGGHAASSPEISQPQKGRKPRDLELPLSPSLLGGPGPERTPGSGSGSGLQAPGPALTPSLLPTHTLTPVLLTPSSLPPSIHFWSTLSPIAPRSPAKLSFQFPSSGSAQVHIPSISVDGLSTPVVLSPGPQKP
A digest of the protocol:
as §1

Another experiment has as its target T3, GABPA (Homo sapiens, UniProt Q06546 1-454).
T3 sequence: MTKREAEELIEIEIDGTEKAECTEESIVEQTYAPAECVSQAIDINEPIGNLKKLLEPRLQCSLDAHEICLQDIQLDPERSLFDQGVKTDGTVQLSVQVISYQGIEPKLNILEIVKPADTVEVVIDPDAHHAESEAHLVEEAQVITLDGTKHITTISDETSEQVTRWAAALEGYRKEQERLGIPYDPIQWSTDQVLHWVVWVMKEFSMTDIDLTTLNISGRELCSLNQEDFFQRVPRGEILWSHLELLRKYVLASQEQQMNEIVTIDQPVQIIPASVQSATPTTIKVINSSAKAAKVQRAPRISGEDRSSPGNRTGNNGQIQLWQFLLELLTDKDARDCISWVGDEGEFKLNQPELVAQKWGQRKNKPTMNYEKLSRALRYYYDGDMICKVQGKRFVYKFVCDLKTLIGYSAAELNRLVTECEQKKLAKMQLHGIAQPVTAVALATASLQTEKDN
A digest of the protocol: as §1

For a further experiment, the target named is T4, ERG (Homo sapiens, UniProt P11308 1-479).
T4 sequence: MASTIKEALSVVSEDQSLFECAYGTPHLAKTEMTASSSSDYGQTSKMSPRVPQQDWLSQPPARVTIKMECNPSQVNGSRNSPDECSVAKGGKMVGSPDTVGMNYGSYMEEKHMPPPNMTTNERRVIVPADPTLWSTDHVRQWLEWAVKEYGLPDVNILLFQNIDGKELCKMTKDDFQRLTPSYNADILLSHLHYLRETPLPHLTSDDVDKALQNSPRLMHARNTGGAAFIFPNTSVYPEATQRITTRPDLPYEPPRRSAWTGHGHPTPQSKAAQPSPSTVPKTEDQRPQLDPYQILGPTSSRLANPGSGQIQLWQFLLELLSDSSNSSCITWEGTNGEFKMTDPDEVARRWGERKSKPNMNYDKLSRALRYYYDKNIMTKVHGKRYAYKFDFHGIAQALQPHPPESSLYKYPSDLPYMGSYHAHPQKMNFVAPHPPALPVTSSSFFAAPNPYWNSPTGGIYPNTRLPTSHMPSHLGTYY
The essentials: as §1

The target in a further experiment is ELF1 (Homo sapiens, UniProt P32519 1-619). The essentials:
as §1

The target of a further experiment is T5, EHF (Homo sapiens, UniProt Q9NZC4 1-300).
T5 sequence: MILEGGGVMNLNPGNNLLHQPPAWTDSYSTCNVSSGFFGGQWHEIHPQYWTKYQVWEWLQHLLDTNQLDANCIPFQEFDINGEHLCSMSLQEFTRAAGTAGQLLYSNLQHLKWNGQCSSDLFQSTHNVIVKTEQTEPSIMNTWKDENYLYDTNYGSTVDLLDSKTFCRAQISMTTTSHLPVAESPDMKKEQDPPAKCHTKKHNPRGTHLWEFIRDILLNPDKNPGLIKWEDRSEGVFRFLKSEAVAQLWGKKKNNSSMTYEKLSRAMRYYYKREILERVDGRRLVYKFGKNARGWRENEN
A digest of the protocol: as §1

Another experiment deals with SPI1 (Homo sapiens, UniProt P17947 1-270). The essentials:
as §1

The next experiment deals with SPIB (Homo sapiens, UniProt Q01892 1-262). A digest of the protocol:
as §1

The target in the next experiment is T6, ELK3 (Homo sapiens, UniProt P41970 1-407).
T6 sequence: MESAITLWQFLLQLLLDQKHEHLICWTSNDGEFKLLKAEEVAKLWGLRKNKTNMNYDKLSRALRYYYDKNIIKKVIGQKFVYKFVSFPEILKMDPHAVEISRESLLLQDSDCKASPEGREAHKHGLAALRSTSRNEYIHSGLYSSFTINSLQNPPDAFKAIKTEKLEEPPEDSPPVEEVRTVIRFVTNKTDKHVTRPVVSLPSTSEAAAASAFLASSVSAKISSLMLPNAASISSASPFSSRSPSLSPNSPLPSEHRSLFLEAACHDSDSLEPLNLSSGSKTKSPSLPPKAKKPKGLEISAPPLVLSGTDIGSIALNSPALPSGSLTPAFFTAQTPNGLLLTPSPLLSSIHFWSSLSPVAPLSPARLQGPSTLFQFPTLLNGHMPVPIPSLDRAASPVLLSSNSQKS
The essentials: as §1

Chain of SPIB (Q01892 whole entry): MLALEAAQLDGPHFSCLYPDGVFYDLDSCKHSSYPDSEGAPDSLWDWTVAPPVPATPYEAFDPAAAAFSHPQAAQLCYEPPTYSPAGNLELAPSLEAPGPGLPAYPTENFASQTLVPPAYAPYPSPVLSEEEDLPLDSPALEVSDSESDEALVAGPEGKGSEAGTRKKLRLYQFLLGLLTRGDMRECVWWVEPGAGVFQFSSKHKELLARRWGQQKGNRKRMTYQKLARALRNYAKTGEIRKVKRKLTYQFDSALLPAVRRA
Chain of ELF1 (P32519 whole entry): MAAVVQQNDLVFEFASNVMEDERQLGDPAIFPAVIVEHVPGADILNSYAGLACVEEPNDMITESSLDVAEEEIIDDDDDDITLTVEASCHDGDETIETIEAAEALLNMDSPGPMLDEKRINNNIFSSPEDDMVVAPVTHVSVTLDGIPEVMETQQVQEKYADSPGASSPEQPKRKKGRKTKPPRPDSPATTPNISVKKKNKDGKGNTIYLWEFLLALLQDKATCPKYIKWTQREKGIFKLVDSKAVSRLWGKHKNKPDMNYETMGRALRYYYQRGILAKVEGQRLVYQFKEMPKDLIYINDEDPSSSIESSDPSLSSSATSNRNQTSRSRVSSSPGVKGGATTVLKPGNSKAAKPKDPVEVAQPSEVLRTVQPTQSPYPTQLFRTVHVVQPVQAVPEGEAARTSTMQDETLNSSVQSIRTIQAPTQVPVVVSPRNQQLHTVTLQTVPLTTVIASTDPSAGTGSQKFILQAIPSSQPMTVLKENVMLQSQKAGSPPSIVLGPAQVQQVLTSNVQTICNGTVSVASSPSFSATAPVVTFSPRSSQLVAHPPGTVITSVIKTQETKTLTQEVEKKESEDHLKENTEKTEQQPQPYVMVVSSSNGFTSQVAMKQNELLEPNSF

TTCTGA: the binding signal with FLI1 was 1.37 fold enrichment (6-mer frequency, TF over GST control); in the experiment with ELK1, 1.39 fold enrichment (6-mer frequency, TF over GST control); in the experiment with GABPA, 1.27 fold enrichment (6-mer frequency, TF over GST control); in the experiment with ERG, 1.31 fold enrichment (6-mer frequency, TF over GST control); with ELF1, 1.27 fold enrichment (6-mer frequency, TF over GST control); with EHF it was 1.32 fold enrichment (6-mer frequency, TF over GST control). Also, the binding signal in the experiment with SPI1 was 1.21 fold enrichment (6-mer frequency, TF over GST control); with SPIB, 1.32 fold enrichment (6-mer frequency, TF over GST control); with ELK3 it was 1.38 fold enrichment (6-mer frequency, TF over GST control).

Consider TTCGGT, for which the binding signal with FLI1 is 1.06 fold enrichment (6-mer frequency, TF over GST control); with ELK1, 1.09 fold enrichment (6-mer frequency, TF over GST control); with GABPA, 1.13 fold enrichment (6-mer frequency, TF over GST control); in the experiment with ERG it was 1.1 fold enrichment (6-mer frequency, TF over GST control); in the experiment with ELF1 it was 1.14 fold enrichment (6-mer frequency, TF over GST control); with EHF, 1.23 fold enrichment (6-mer frequency, TF over GST control). In addition, the binding signal is 1.2 fold enrichment (6-mer frequency, TF over GST control) with SPI1; 1.16 fold enrichment (6-mer frequency, TF over GST control) in the experiment with SPIB; 1.22 fold enrichment (6-mer frequency, TF over GST control) with ELK3.

Consider ACGTAT, for which the binding signal in the experiment with FLI1 is 1.24 fold enrichment (6-mer frequency, TF over GST control); with ELK1, 1.29 fold enrichment (6-mer frequency, TF over GST control); with GABPA, 1.21 fold enrichment (6-mer frequency, TF over GST control); in the experiment with ERG, 1.17 fold enrichment (6-mer frequency, TF over GST control); with ELF1, 1.17 fold enrichment (6-mer frequency, TF over GST control); with EHF it was 1.29 fold enrichment (6-mer frequency, TF over GST control). In addition, the binding signal was 1.14 fold enrichment (6-mer frequency, TF over GST control) with SPI1; 1.19 fold enrichment (6-mer frequency, TF over GST control) with SPIB; 1.42 fold enrichment (6-mer frequency, TF over GST control) with ELK3.

With ACTTCT, the binding signal with FLI1 was 1.49 fold enrichment (6-mer frequency, TF over GST control); with ELK1, 1.53 fold enrichment (6-mer frequency, TF over GST control); with GABPA it was 1.5 fold enrichment (6-mer frequency, TF over GST control); with ERG it was 1.43 fold enrichment (6-mer frequency, TF over GST control); in the experiment with ELF1 it was 1.52 fold enrichment (6-mer frequency, TF over GST control); with EHF, 1.56 fold enrichment (6-mer frequency, TF over GST control). Moreover, the binding signal is 1.62 fold enrichment (6-mer frequency, TF over GST control) in the experiment with SPI1; 1.45 fold enrichment (6-mer frequency, TF over GST control) in the experiment with SPIB; 1.48 fold enrichment (6-mer frequency, TF over GST control) in the experiment with ELK3.

With TGGCTT, the binding signal in the experiment with FLI1 was 1.27 fold enrichment (6-mer frequency, TF over GST control); with ELK1 it was 1.21 fold enrichment (6-mer frequency, TF over GST control); with GABPA it was 1.33 fold enrichment (6-mer frequency, TF over GST control); in the experiment with ERG, 1.31 fold enrichment (6-mer frequency, TF over GST control); in the experiment with ELF1, 1.28 fold enrichment (6-mer frequency, TF over GST control); with EHF it was 1.26 fold enrichment (6-mer frequency, TF over GST control). Besides, the binding signal was 1.24 fold enrichment (6-mer frequency, TF over GST control) with SPI1; 1.26 fold enrichment (6-mer frequency, TF over GST control) with SPIB; 1.23 fold enrichment (6-mer frequency, TF over GST control) in the experiment with ELK3.

Regarding TCTTAA, the binding signal with FLI1 is 1.18 fold enrichment (6-mer frequency, TF over GST control); with ELK1 it was 1.13 fold enrichment (6-mer frequency, TF over GST control); with GABPA it was 1.16 fold enrichment (6-mer frequency, TF over GST control); with ERG, 1.21 fold enrichment (6-mer frequency, TF over GST control); with ELF1, 1.23 fold enrichment (6-mer frequency, TF over GST control); in the experiment with EHF, 1.09 fold enrichment (6-mer frequency, TF over GST control). In addition, the binding signal is 1.23 fold enrichment (6-mer frequency, TF over GST control) in the experiment with SPI1; 1.23 fold enrichment (6-mer frequency, TF over GST control) with SPIB; 1.23 fold enrichment (6-mer frequency, TF over GST control) in the experiment with ELK3.

Turning to ATTCCG, the binding signal in the experiment with FLI1 was 1.84 fold enrichment (6-mer frequency, TF over GST control); with ELK1, 1.84 fold enrichment (6-mer frequency, TF over GST control); with GABPA, 1.65 fold enrichment (6-mer frequency, TF over GST control); with ERG it was 1.82 fold enrichment (6-mer frequency, TF over GST control); with ELF1, 1.61 fold enrichment (6-mer frequency, TF over GST control); with EHF, 1.86 fold enrichment (6-mer frequency, TF over GST control). Besides, the binding signal with SPI1 is 1.69 fold enrichment (6-mer frequency, TF over GST control); with SPIB, 1.78 fold enrichment (6-mer frequency, TF over GST control); with ELK3 it was 1.78 fold enrichment (6-mer frequency, TF over GST control).

As to CTCTGA, the binding signal was 1.18 fold enrichment (6-mer frequency, TF over GST control) with FLI1; 1.32 fold enrichment (6-mer frequency, TF over GST control) in the experiment with ELK1; 1.22 fold enrichment (6-mer frequency, TF over GST control) with GABPA; 1.21 fold enrichment (6-mer frequency, TF over GST control) with ERG; 1.25 fold enrichment (6-mer frequency, TF over GST control) in the experiment with ELF1; 1.3 fold enrichment (6-mer frequency, TF over GST control) with EHF. Further, the binding signal in the experiment with SPI1 was 1.17 fold enrichment (6-mer frequency, TF over GST control); in the experiment with SPIB, 1.31 fold enrichment (6-mer frequency, TF over GST control); with ELK3, 1.12 fold enrichment (6-mer frequency, TF over GST control).
